Measured values published in PubChem BioAssay AID977607 (Broad Institute, 2014).
The whole screen tested about 1,500 compounds, of which about 460 (31%) were called active. Roughly 1% stayed inconclusive and do not appear here.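 How the source made its calls: active means curve reaches 40% activation over neutral controls at an AC40 no higher than the top valid tested concentration; inconclusive means no clear call, values can overlap the other calls; inactive means signal moving opposite to the expected increase, and the rest.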 These entries were drawn from the full list. Potency and affinity values are given separately.

Assay: GLuc-reported insulin release enhancers, glucose-stimulated beta cells – cell-based, INS-1E, Gaussia luciferase, luminescence, cherry-pick, set 2, dose response (AID 977607);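 further: 0% = median of the plate neutral control wells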
Conditions: INS-1E GLuc insulin secretion reporter, 2-3 h, stronger effect = higher value; at 35 µM, 100% = signal doubled over neutral wells unless noted

Max activation, inactive:
COc1ccc(C(=O)Nc2nnc(-c3ccco3)s2)cc1 -13.7% [at 0.135 µM, 100% = signal doubled over neutral wells]
NC(=O)C1CCN(C(=O)CCNS(=O)(=O)c2ccccc2F)CC1 14.1% [at 1.2 µM, 100% = signal doubled over neutral wells]
CCn1cc(C(=O)O)c(=O)c2cc(F)c(N3CCN(C(=S)NC(=O)c4cccc(C)c4)CC3)cc21 -20.5%
CCOc1ccc(CCNC(=O)COC(=O)c2cccc(N(C)C)c2)cc1OCC -44%
CC(C)CC(=O)Nc1cccc(-c2nc3ncccc3o2)c1 -18.2% [at 0.0016 µM, 100% = signal doubled over neutral wells]
CN1CCN(c2ccc(NC(=O)c3ccc(Oc4ccccc4)cc3)cc2)CC1 -14.3% [at 0.015 µM, 100% = signal doubled over neutral wells]
COc1ccc(S(=O)(=O)N2CCCCC2)cc1NC(=O)C1CCCC1 -27.7% [at 0.135 µM, 100% = signal doubled over neutral wells]
O=C(NCc1ccccc1)c1cccnc1Sc1ccccc1 14.4% [at 3.8 µM, 100% = signal doubled over neutral wells]
CCOCCCn1c(SCc2ccccc2)nnc1-c1ccncc1 27.1% [at 1.2 µM, 100% = signal doubled over neutral wells]
CNc1nc(-c2ccccc2)cc(-c2ccccc2)n1 -32.2%
CC(C)Cc1nc2n[nH]c(N)c2c2c1COC(C)(C)C2 33.4%
CCCCOc1ccc(SCCCN2CCOCC2)cc1 -17.1% [at 11 µM, 100% = signal doubled over neutral wells]
CC(=O)Oc1ccccc1C(=O)OCCN=C1NS(=O)(=O)c2ccccc21 -19.1% [at 0.046 µM, 100% = signal doubled over neutral wells]
CCOC(=O)c1cc(-c2ccc(Cl)s2)nc2c1c(C)nn2C 61.3%
N#Cc1cccnc1Nc1cccc(Cl)c1 31.6%
CCNC(=O)C1(C)CCCN1C(=O)c1cc(OC)c(OC)c(OC)c1 (stereo not drawn) -19.1% [at 0.135 µM, 100% = signal doubled over neutral wells]
CC(=O)Nc1ccc(Nc2nc(-c3c(C)nc4ccccn34)cs2)cc1 -20% [at 11 µM, 100% = signal doubled over neutral wells]
O=C(Nc1cccc(Cl)c1)Nc1nc(-c2ccc(Cl)cc2)cs1 -37.7% [at 11 µM, 100% = signal doubled over neutral wells]
Cc1ccc(-c2cc(C(=O)Nc3nn[nH]n3)c3ccccc3n2)c(C)c1 -12.2% [at 1.2 µM, 100% = signal doubled over neutral wells]
Cc1ccc2c(c1)C=CC(C#N)N2C(=O)c1ccccc1 (stereo not drawn) 36.1%
O=C(COc1nncc2ccccc12)NCC(F)(F)F 25.7%
Cc1ccc(C(OCC(O)CNCc2ccc(F)cc2)c2ccccc2)cc1 (stereo not drawn) 97.1%
CCOC(=O)CN1C(=O)[C@]2(OCCC=C[C@H]2C)c2ccccc21 33.6%
C1CCN(CCCNC2C3CC4CC(C3)CC2C4)C1 (stereo not drawn) -11.8% [at 0.0016 µM, 100% = signal doubled over neutral wells]
CCc1nc2c(nnn2Cc2ccc(F)cc2)c(=O)[nH]1 -16% [at 0.42 µM, 100% = signal doubled over neutral wells]
COc1ccc(-c2cc(-c3ccco3)[nH]c(=O)c2C#N)cc1OC -12.7% [at 3.8 µM, 100% = signal doubled over neutral wells]
COc1ccc(CC(=O)N2CCc3cc(OC)c(OC)cc3C2)cc1 20%
O=C(Nc1ccc(NC(=O)c2cccs2)cc1)c1ccc(Br)o1 -18.3% [at 0.135 µM, 100% = signal doubled over neutral wells]
O=C(Nc1nnc(CCS(=O)(=O)c2ccc3ccccc3c2)s1)c1cccs1 -24% [at 0.015 µM, 100% = signal doubled over neutral wells]
CC1(C)N=C(c2ccccc2)C(c2ccccc2)=N1 33.2%
CCOc1ncccc1C(=O)OCC(=O)NCCc1ccc(S(N)(=O)=O)cc1 -12.8% [at 0.046 µM, 100% = signal doubled over neutral wells]
CCOC(=O)c1cc(-c2ccncc2)nc2c1c(C)nn2-c1ccccn1 -16.4% [at 0.005 µM, 100% = signal doubled over neutral wells]
CCOC(=O)Cn1nc(-c2ccccc2)c(-c2ccccc2)nc1=O -19.8% [at 0.005 µM, 100% = signal doubled over neutral wells]
Cc1ccc(-n2cc(CNCCCn3ccnc3C)c(-c3ccc(F)cc3)n2)cc1 -12.6% [at 1.2 µM, 100% = signal doubled over neutral wells]
COc1ccc(S(=O)(=O)N(C)c2ccc(C(=O)N3CCCC3)cc2)cc1OC -12.8% [at 3.8 µM, 100% = signal doubled over neutral wells]
O=C(O)c1ccc(S(=O)(=O)N2CCC3(CC2)CC(=O)c2ccccc2O3)cc1 -16.3% [at 1.2 µM, 100% = signal doubled over neutral wells]
CCCN1C[C@@H](C)[C@@H](OC)CN(C)C(=O)c2ccc(NC(=O)c3cccc(F)c3)cc2OC[C@H]1C -15.7% [at 0.005 µM, 100% = signal doubled over neutral wells]
O=C(Nc1cccc(Cl)c1)c1cnn2cccnc12 29.7%
CCc1nc2ccc(C(=O)NCCCN3CCCC3=O)cn2c1N(CCC(C)C)CCN(C)C -19.8% [at 0.42 µM, 100% = signal doubled over neutral wells]
CC(=O)c1cccc(-c2csc3ncnc(Sc4nnnn4C)c23)c1 -11.8% [at 0.005 µM, 100% = signal doubled over neutral wells]
CCN(CC)C(=O)C1(P(=O)(c2ccccc2)c2ccccc2)CCC1 -17.4% [at 0.42 µM, 100% = signal doubled over neutral wells]
O=C(c1ccco1)N(Cc1ccc(Cl)cc1)C1CCS(=O)(=O)C1 (stereo not drawn) 17.8%
CCn1nnnc1NCc1ccc(OCc2c(F)cccc2Cl)c(OC)c1 -22.7% [at 1.2 µM, 100% = signal doubled over neutral wells]
O=c1c(Cc2ccc(Cl)cc2Cl)c(O)ccn1CC(F)(F)F 17.3%
COc1ccc(CNC(=O)C2Cc3c(-c4ccccc4)ccnc3O2)cc1OC (stereo not drawn) -21.6% [at 11 µM, 100% = signal doubled over neutral wells]
C/C(Cl)=C\Cn1c(N2CCCC2)nc2c1c(=O)n(C)c(=O)n2C -30.4% [at 1.2 µM, 100% = signal doubled over neutral wells]
CCNc1nc(NCC)nc(N(C#N)C(C)C)n1 28.6% [at 11 µM, 100% = signal doubled over neutral wells]
Cc1nc2ccccc2c2nc(NC(=O)C(F)(F)F)nn12 -15.5% [at 11 µM, 100% = signal doubled over neutral wells]
CC(C)Oc1ccc(Br)cc1C(=O)N/N=C/c1c[nH]c2ccccc12 -45.1%
CN(C)c1ccc(/C=N/NC(=O)c2ccccc2Cl)cc1 -9.59% [at 0.046 µM, 100% = signal doubled over neutral wells]
NC(=O)c1ncn([C@@H]2O[C@H](C(=O)N[C@H](Cc3ccccc3)C(=O)O)[C@@H](O)[C@H]2O)n1 -32.5%
COc1ccc(N2CCN(C(c3cccs3)C(C)NC(=O)C(=O)N3CCOCC3)CC2)cc1 (stereo not drawn) -16.6% [at 3.8 µM, 100% = signal doubled over neutral wells]
Cc1ccc(NC(=O)CC2S/C(=N/N=C/c3c[nH]c4ccccc34)NC2=O)cc1 (stereo not drawn) 19.8% [at 3.8 µM, 100% = signal doubled over neutral wells]
Cc1ccc(CC2S/C(=N/c3ccccn3)NC2=O)cc1 (stereo not drawn) -16.1% [at 0.42 µM, 100% = signal doubled over neutral wells]
CCOC(=O)N1CCN(S(=O)(=O)N2CCCC(C(=O)NCc3cc(OC)ccc3OC)C2)CC1 (stereo not drawn) -20.8% [at 1.2 µM, 100% = signal doubled over neutral wells]
CCOC(=O)c1c(NC(=O)c2ccoc2C)sc(C(=O)N(C)C)c1C 12.6%
CC(=O)Nc1sc(C)c(C)c1C(=O)OCC(=O)Nc1cc(S(C)(=O)=O)ccc1Cl -22.2%
O=c1[nH]c(CN2CCN(c3ccc(O)cc3)CC2)nc2scc(-c3ccc(Cl)cc3)c12 -25.6%
